Screening data (PubChem BioAssay)
An excerpt weighted towards active compounds, which were near 3.6% of everything screened.
PI5P4Ka inh: blocks human PI5P4K alpha kinase activity; P48426; PI5P4Kalpha enzyme, ADP-Glo luminescence, 60 min; hits give low values; max response, %; 1.2% of 330,000 active; active = max response of -50% or lower; inconclusive = between -30% and -50%; inactive = -30% or higher; also: value at the top dose of about 77 µM
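Controls without substrate or without enzyme flank wells where PI5P4Kalpha converts substrate using 5 microM ATP (final). Incubation lasts 60 minutes at room temperature; ADP formed is read by ADP-Glo luminescence.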
PLK1 PBD inh: blocks phosphopeptide binding to human PLK1 polo-box domain; Potency, µM, actives largely listed as inhibitors; Plk1 PBD binding of FITC phosphopeptide, fluorescence polarization; 2.8% of 360,000 active; AID 720504; P53350; also: series mostly up to about 57 µM; nearly all actives have a fitted effect of over 65% in size
Rango-impB inh: inhibitors of Rango-importin beta complex formation. Q14974. Rango CFP/YFP FRET sensor + importin beta, 45 min. Potency, µM (doses to about 92.2 µM). 0.031% of 340,000 active. AID 540263; calls by dose curve; also: nearly all actives have a fitted effect of over 15% in size
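FRET biosensor Rango (snurportin 1 IBB between N-terminal EYFP and C-terminal Cerulean), 50 nM in PBS/1 mM DTT/0.02% Tween-20/0.1% BSA, preincubated 5 min RT with compound; 0.125 microM importin beta added, 45 min RT, CFP/YFP FRET ratio read.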
KAT2A inh: blocks human GCN5L2 histone acetyltransferase. Q92830. GCN5L2 HAT assay, ThioGlo1 CoA-SH fluorescence. Potency, µM (series often up to 58.9 µM), actives largely listed as inhibitors. 0.21% of 390,000 active. AID 504327
Target sequence (Q92830 whole entry, looked up): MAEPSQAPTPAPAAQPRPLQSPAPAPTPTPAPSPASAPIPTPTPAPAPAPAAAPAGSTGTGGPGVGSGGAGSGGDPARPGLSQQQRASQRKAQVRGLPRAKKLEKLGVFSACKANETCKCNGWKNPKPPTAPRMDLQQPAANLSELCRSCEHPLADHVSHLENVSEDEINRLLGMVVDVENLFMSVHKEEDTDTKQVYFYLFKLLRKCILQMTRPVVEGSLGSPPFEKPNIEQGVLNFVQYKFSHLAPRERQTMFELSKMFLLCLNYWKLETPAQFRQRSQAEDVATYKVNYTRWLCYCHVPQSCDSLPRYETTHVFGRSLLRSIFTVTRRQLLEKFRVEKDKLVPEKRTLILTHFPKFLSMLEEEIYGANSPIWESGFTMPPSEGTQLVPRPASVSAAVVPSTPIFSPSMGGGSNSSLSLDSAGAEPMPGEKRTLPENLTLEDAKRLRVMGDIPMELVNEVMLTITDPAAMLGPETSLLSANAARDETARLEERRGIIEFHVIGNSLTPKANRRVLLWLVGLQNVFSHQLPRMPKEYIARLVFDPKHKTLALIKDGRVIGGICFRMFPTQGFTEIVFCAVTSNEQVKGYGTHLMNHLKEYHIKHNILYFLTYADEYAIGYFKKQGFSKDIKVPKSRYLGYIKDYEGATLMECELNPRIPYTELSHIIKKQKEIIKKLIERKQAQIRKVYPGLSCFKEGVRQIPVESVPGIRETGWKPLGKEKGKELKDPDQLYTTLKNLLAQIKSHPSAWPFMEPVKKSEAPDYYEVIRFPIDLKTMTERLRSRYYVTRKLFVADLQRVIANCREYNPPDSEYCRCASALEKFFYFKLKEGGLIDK
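Compounds, pin-transferred from DMSO stocks, meet 20nM GCN5L2 for 15 min before the reaction begins with H3(1-25) peptide (75uM) and acetyl-CoA (70uM). Thiol-reactive ThioGlo1 reports CoA release over 20 min at room temperature.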
Rango release inh: prevents RanGTP from dissociating the Rango-importin beta complex; Biochemical FRET Rango-importin beta, RanGTP-induced dissociation; Potency, µM (highest dose often 46.1 µM); 0.071% of 340,000 active; AID 540253; calls by dose curve; also: nearly all actives have a fitted effect of over 45% in size
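Two FRET readings bracket the reaction: one 5 min after compound meets Rango–importin beta, another 45 min after RanGTP-RCC1 (0.6 uM Ran, 0.2 uM RCC1, 2 mM GTP) is added. Only the second defines inhibition.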
VDR inh: inhibitors of human vitamin D receptor. P11473. VDR-SRC2-3 peptide fluorescence polarization, 2 h. Potency, µM, actives largely listed as inhibitors. 0.93% of 400,000 active. AID 504847
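FP read-out; VDR + SRC2-3 coactivator peptide; 23 nl compound by pintool; 2 h RT incubation; reagents held at 4 deg C, protected from light.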
USP1 UbRho: USP1-UAF1 deubiquitinase inhibition validated | Ub-Rhodamine cleavage, fluorescence kinetic read | Potency, µM (top dose mostly 114 µM), most hits filed as inhibitors | 50% of 50 active | shares compounds with VDR inh | AID 540327
VDR inh confirm: inhibits human vitamin D receptor, primary hit validation; shares compounds with VDR inh; VDR-coactivator inhibition assay, qHTS confirmation; Potency, µM, most hits filed as inhibitors; 89% of 840 active
VDR FP: VDR (human) coactivator binding inhibition, fluorescein polarization. shares compounds with VDR inh. VDR-coactivator binding, fluorescein fluorescence polarization. Potency, µM (top dose mostly 57.1 µM), actives largely listed as inhibitors. 48% of 840 active
VDR bla reporter: inhibits human VDR in beta-lactamase reporter cells; shares compounds with VDR inh; VDR beta-lactamase reporter cells, FRET ratio; cells co-treated with VDR agonist LG190178; AID 602202; Potency, µM (series often up to 46.1 µM), usual class: inhibitors; 23% of 840 active
VDR viability: counter-screen for vitamin D receptor inhibitors: cytotoxicity; 18% of 840 active; Potency, µM (titrated, usually from 48.3 µM), hits mostly cytotoxic; shares compounds with VDR inh; cytotoxicity counter-screen, cell viability, qHTS; also: nearly all actives have a fitted effect of over 75% in size
Each line names hits and unclear results; the compound was inactive in the other large screens (follow-up assays come after a bar, where shown). Unless noted, calls follow the shape of the dose curve; as a rule, active = well fitted curve in the direction sought with a large enough effect; inconclusive = small, poorly fitted or top-dose-only effect, or another doubt; inactive = no such curve, though single readings can be large; an effect the other way counts as inactive or inconclusive.

COc1ccc(-n2c(SCC#N)nc3c(sc(=S)n3-c3ccccc3)c2=O)c(OC)c1	PI5P4Ka inh inconclusive, PLK1 PBD inh 6µM, VDR inh 25µM | VDR inh confirm 8.4 | VDR FP inconclusive | VDR bla reporter inactive | VDR viability inactive
O=C(/C=C/c1ccccc1)n1cnnc1SC/C=C/c1ccccc1	PLK1 PBD inh inconclusive, VDR inh 39.8µM | VDR inh confirm 16.8 | VDR FP inconclusive | VDR bla reporter inactive | VDR viability inactive
Cc1ccnc(NC(c2cc(C)ccc2O)c2ccc3cccnc3c2O)c1 (stereo not drawn)	VDR inh 16µM (no result: PI5P4Ka inh, PLK1 PBD inh, Rango-impB inh, Rango release inh) | VDR inh confirm 13 | VDR FP 11µM | VDR bla reporter inconclusive | VDR viability inactive
CCOC(=O)N1CCN(C(=O)CCSc2ccc(Cl)cc2)CC1	none (no result: PI5P4Ka inh)
CCN1C/C(=C/c2cccc([N+](=O)[O-])c2)C(=O)/C(=C/c2cccc([N+](=O)[O-])c2)C1	VDR inh 10µM | VDR inh confirm 3.4 | VDR FP inconclusive | VDR bla reporter 2.1µM | VDR viability inconclusive
COc1ccc(S(=O)(=O)Nc2cc(SCC(=O)O)c(O)c3ccccc23)cc1	PI5P4Ka inh -51.2, PLK1 PBD inh 1.5µM, VDR inh inconclusive | VDR inh confirm 15.8 | VDR FP 14.1µM | VDR bla reporter inconclusive | VDR viability inconclusive
N#CC(C#N)=C1C(=O)N(CCN2CCCCC2)c2ccccc21	Rango-impB inh inconclusive
COc1cc(C(Nc2ccccn2)c2ccc3ccc(C)nc3c2O)cc(OC)c1O (stereo not drawn)	PI5P4Ka inh -58, PLK1 PBD inh 2.4µM, VDR inh 18µM | VDR inh confirm 7.5 | VDR FP 5µM | VDR bla reporter inconclusive | VDR viability inconclusive
COc1ccc(S(=O)(=O)Nc2cc(Sc3ncn[nH]3)c(O)c3ccccc23)cc1	KAT2A inh inconclusive, VDR inh 20µM (no result: PI5P4Ka inh, PLK1 PBD inh, Rango-impB inh, Rango release inh) | VDR inh confirm 21.2 | VDR FP inconclusive | VDR bla reporter inconclusive | VDR viability 18.4µM
COc1cccc(CNC(=O)c2ccc3c(c2)nc2n3CCOC2)c1OC	none (no result: PI5P4Ka inh, PLK1 PBD inh, Rango-impB inh, Rango release inh)
CCOc1ccc(C(=O)CCCC(=O)c2ccc(OCC)cc2)cc1	Rango-impB inh inconclusive
COc1ccc(-c2cc(C(F)(F)F)nc(SCC(=O)NC(C)c3ccccc3)n2)cc1 (stereo not drawn)	none (no result: PI5P4Ka inh, PLK1 PBD inh, Rango-impB inh, Rango release inh)
O=C1/C(=C/c2ccncc2)CCC/C1=C\c1ccncc1	PLK1 PBD inh 21.2µM, VDR inh 7.08µM | VDR inh confirm 5.32 | VDR FP 3.55µM | VDR bla reporter 3.26µM | VDR viability 20.6µM
CCN1/C(=C/c2ccc3ccccc3[n+]2CCCS(=O)(=O)[O-])C=Cc2cc(C)ccc21	Rango-impB inh inconclusive
CCCOc1cccc(C2c3c(oc4ccc(F)cc4c3=O)C(=O)N2c2nc(C)c(C(C)=O)s2)c1 (stereo not drawn)	none (no result: PI5P4Ka inh, PLK1 PBD inh, Rango-impB inh, Rango release inh)
COc1cc(/C=C2\C(=O)N(c3ccc(S(N)(=O)=O)cc3)N=C2C)ccc1OC(=O)c1ccco1	PLK1 PBD inh 3.77µM, VDR inh inconclusive | VDR inh confirm 10 | VDR FP 3.55µM | VDR bla reporter inactive | VDR viability inactive
Cc1ccccc1NS(=O)(=O)c1ccc(F)cc1	none (no result: PI5P4Ka inh)
COc1ccc(-c2c3c(=O)n(C)c(=O)n(C)c3c3c(-c4ccccc4)nc4ccccc4n23)cc1	none (no result: PI5P4Ka inh, PLK1 PBD inh, Rango-impB inh, Rango release inh)
CC1=NNC(=O)/C1=C\c1cn(-c2ccccc2)nc1-c1ccc(Cl)cc1	PLK1 PBD inh 5.3µM, KAT2A inh inconclusive, VDR inh 13µM | VDR inh confirm inconclusive | VDR FP 11µM | VDR bla reporter inconclusive | VDR viability 21µM
COc1ccc(/C=C/C(=O)c2ccc(OC)cc2OC)c(OC)c1	Rango-impB inh inconclusive, Rango release inh inconclusive
O=C(N[C@@H](Cc1ccccc1)C(=O)CCl)OCc1ccccc1	PLK1 PBD inh 29.9µM, VDR inh 5.62µM | USP1 UbRho 26.4µM
Cc1cc(C)cc(C(=O)Nc2ccc(-c3nc4ncccc4o3)cc2)c1	none (no result: PI5P4Ka inh, PLK1 PBD inh, Rango-impB inh, Rango release inh)
CNc1ccc(Br)cc(C(=O)/C=C/c2ccc(Cl)cc2Cl)c1=O	PLK1 PBD inh inconclusive, Rango-impB inh inconclusive, VDR inh inconclusive | VDR inh confirm 3.5 | VDR FP inconclusive | VDR bla reporter inconclusive | VDR viability inactive
CN(C)/[N+]([O-])=N/Oc1cc(ON=[N+]([O-])N2CCN(c3ncccn3)CC2)c([N+](=O)[O-])cc1[N+](=O)[O-]	none (no result: PI5P4Ka inh, PLK1 PBD inh, Rango-impB inh, KAT2A inh, Rango release inh)
